We go through 64 compounds from PubChem BioAssay AID602410 (Johns Hopkins Ion Channel Center, 2012).

Hit rate of the full screen: of about 340,000 compounds, about 2,800 (0.82%) were called active.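 Rule for the calls: active = B-score under library mean minus 4 SD, starting fluorescence ratio at most library mean plus 5 SD; inactive = the rest.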 Many of the other results were omitted from the sample, so actives are more common in it than they were.

The target of this experiment is Potassium channel subfamily K member 3 (Homo sapiens) (UniProt O14649). Description: blockers of TASK1 two-pore potassium channel – CHO cells, FluxOR thallium flux, B-score, primary screen (AID 602410).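 For B-score: more negative B-score means stronger inhibition of thallium flux through KCNK3.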 Particulars: CHO-KCNK3 thallium flux, FluxOR fluorescence, at 10 µM; hits give low values.
Sequence of Potassium channel subfamily K member 3 (Homo sapiens) (O14649 whole entry, looked up): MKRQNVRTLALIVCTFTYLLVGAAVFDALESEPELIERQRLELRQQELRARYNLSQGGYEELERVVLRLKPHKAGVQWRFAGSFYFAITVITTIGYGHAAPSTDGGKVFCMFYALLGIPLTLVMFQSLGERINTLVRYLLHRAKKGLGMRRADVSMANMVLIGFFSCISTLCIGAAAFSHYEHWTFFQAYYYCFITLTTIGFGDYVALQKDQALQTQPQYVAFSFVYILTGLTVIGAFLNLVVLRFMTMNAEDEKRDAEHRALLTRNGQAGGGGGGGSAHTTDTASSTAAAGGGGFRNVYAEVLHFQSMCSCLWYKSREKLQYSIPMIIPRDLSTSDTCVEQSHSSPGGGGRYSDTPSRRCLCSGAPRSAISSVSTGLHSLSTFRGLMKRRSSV
As to `Cc1cc(NC(=O)Nc2ccc(Cl)cc2)n(-c2ccccc2)n1`, the B-score is -10.7 (active).
As to `N#C/C(=C\C1=C(N2CCOCC2)C(=C\c2ccccc2)/CC1)C(=O)Nc1ccccc1F`, the B-score result is “inactive”.
Consider `O=C1NC(c2ccncc2)Nc2sc3c(c21)CCCC3` (centres undefined), for which the B-score result was “inactive”.
For `CC(Oc1cccc(NC(=O)c2cccs2)c1)C(=O)c1ccccc1` (centres undefined), the B-score is -11.3 (active).
Take `NC(=O)C1CCN(C(=O)CC2C(=O)NCCN2Cc2cccc(Oc3ccccc3)c2)CC1` (centres undefined): the B-score result was “inactive”.
The same measure for `COc1cc(C)c(Cl)cc1S(=O)(=O)n1ccnc1`: “inactive”.
The same measure for `O=C(NCCCO)c1cc2c([nH]c3ccccc32)c(-c2ccc(F)cc2)n1`: “inactive”; for `COC(=O)C1=C(C)N(C(C)c2ccccc2)C(=O)/C1=C\c1ccco1` (centres undefined): -9.57 (active); for `CCCCCOc1ccc(/C=C/C(=O)NCCc2nc3ccccc3[nH]2)cc1OC`: “inactive”.
Turning to `CCCCCCCC(=O)NC(Nc1ccccc1OC)C(Cl)(Cl)Cl` (centres undefined), the B-score result was “inactive”.
With `CCCOc1ccc2c3c(c(=O)oc2c1OCCC)CCC3`, the B-score was -11.4 (active).
As for `COc1cccc(NC(=O)CN(C)C(=O)/C=C/c2cc(OC)ccc2OC)c1`, the B-score result is “inactive”.
For `COc1cc(C(=O)NCC(=O)N2CC=C(c3ccccc3)CC2)cc(OC)c1OC`, the B-score entry is “inactive”.
With `CCCc1cc(=O)[nH]c(SCC(=O)N2CCN(S(=O)(=O)c3ccc(C)cc3C)CC2)n1`, the B-score result is “inactive”.
Turning to `CCOc1ccc(NS(=O)(=O)c2cc(C)c(C)cc2C)cc1`, the B-score entry is “inactive”.
Regarding `O=C(NC(=S)Nc1ccccc1N1CCCCC1)c1ccc(F)cc1`, the B-score result is “inactive”.
Take `Cc1ccc(NC(=O)c2sc3nc(N)c(C#N)cc3c2N)cc1`: the B-score entry was “inactive”.
In the case of `O=C(c1cccc(S(=O)(=O)Nc2ccccc2Cl)c1)N1CCN(C(=O)c2ccco2)CC1`, the B-score result is “inactive”.
Take `Cc1ccc(C)c(S(=O)(=O)Nc2cccc(-n3cnnn3)c2)c1`: the B-score entry was “inactive”.
The same measure for `COC(=O)CCC(=O)N1CCCC(CO)(Cc2ccccc2)C1` (centres undefined): “inactive”; for `CCN1CCN(C(=O)N[C@@H](C(=O)N[C@@H]2C(=O)N3C(C(=O)O)=C(CSc4nnnn4C)CS[C@H]23)c2ccc(O)cc2)C(=O)C1=O`: “inactive”; for `Cc1nc(N2CCN(c3ccccn3)CC2)c2c(C)c(C(=O)Nc3ccc(F)c(Cl)c3)sc2n1`: -12 (active).
The same measure for `Cc1ccccc1NC(=O)CSc1nc2ccc(Nc3nc(N4CCOCC4)nc(N4CCOCC4)n3)cc2s1`: “inactive”.
For `O=C(NC1Cc2ccccc2C1)c1cc(COc2cccc(C(F)(F)F)c2)on1`, the B-score result was “inactive”.
The same measure for `COc1ccccc1N1CCN(/N=C\C(Br)=C\c2ccccc2)CC1`: -9.41 (active); for `COc1ccc(Oc2cn[nH]c2-c2ccc(OC)cc2O)cc1`: “inactive”.
With `O=C(CCl)N(Cc1cccc([N+](=O)[O-])c1)c1cccc(Cl)c1`, the B-score result is “inactive”.
Turning to `CN1c2ccc(C=O)c3c(C=O)ccc(c23)N(C)C1(C)C`, the B-score was -11.3 (active).
The same measure for `CC(=O)c1ccc(NC(=O)C(C)NCc2ccc(Cl)cc2)cc1` (centres undefined): “inactive”; for `COc1ccc(-c2cc(C(=O)N(C)Cc3ccc(OC)c(OC)c3OC)c3ccccc3n2)cc1OC`: “inactive”; for `Cc1cc2oc(=O)cc(CN(C)Cc3ccc(OC(F)F)cc3)c2cc1Cl`: -10.4 (active).
Consider `Cc1cc(Nc2cccc(F)c2)n2ncnc2n1`, for which the B-score result was “inactive”.
As to `CC(C)(CCl)C(=O)Nc1ccc(Sc2ccc(F)cc2)cc1`, the B-score was -12 (active).
For the compound `NS(=O)(=O)c1ccc(NC(=O)/C=C/c2ccccc2Cl)cc1`, the B-score entry is “inactive”.
As to `Cc1cccc2cc(CN(Cc3nnnn3Cc3ccccc3)C3CCCC3)c(=O)[nH]c12`, the B-score was -10.8 (active).
The same measure for `Cc1ccc(NC(=O)CCC(=O)N2CCC(c3ccccc3)=N2)cc1S(=O)(=O)N1CCCCC1`: “inactive”; for `CCC(C(=O)NCCC(C)C)N(Cc1ccccc1Cl)C(=O)c1snc(C(N)=O)c1N` (centres undefined): “inactive”.
As to `O=C(CSc1nc(Nc2ccccc2)nc(N2CCOCC2)n1)Nc1cc(Cl)ccc1O`, the B-score is -11.6 (active).
Turning to `Cc1c(C(=O)NC2CCCCC2)oc2ccccc12`, the B-score entry is “inactive”.
The same measure for `O=C1OC(Oc2ccc(Br)cc2)(c2ccccc2)c2ccccc21` (centres undefined): -10.1 (active); for `COc1cc(C(=O)NCC(=O)NCCSc2ccc(Br)cc2)cc(OC)c1OC`: “inactive”; for `CC1(C)Cc2c(sc(NC(=O)C(=O)N3CCOCC3)c2C#N)CO1`: “inactive”.
As to `CC1=C[C@H]2Cc3cc(C)cc(C)c3S(=O)(=O)[C@@H]2C=C1`, the B-score result is “inactive”.
`COc1ccc(C(F)(F)F)cc1N/C=C\c1nnnn1-c1ccc(C)cc1`: the B-score entry is “inactive”.
For the compound `COc1ccc(C2NCCCC2c2ccccc2)cc1` (centres undefined), the B-score result was “inactive”.
Turning to `COCCNc1cc(-c2ccccc2)nc2cc(-c3cccc(F)c3)nn12`, the B-score is -8.74 (active).
Consider `CC1CCCN(CC(=O)Nc2cc(Cl)ccc2Oc2ccccc2)C1` (centres undefined), for which the B-score was -11.4 (active).
Consider `O=C(NC(=S)N1CCN(Cc2ccccc2)CC1)c1ccccc1`, for which the B-score result is “inactive”.
`CC(C)Nc1nnc(SCC(=O)/C=C2\N(C)c3ccccc3C2(C)C)s1`: the B-score entry is “inactive”.
As for `Cc1ccc(NC(=O)COc2ccc(-n3ccnc3)cc2)cc1Cl`, the B-score entry was “inactive”.
In the case of `CN(C)CCCN1C(=O)CSC1c1ccc([N+](=O)[O-])cc1` (centres undefined), the B-score result is “inactive”.
As to `C/C(=N/NC(=O)c1ccn(C)n1)c1ccncc1`, the B-score entry is “inactive”.
With `CCOc1ccc2[nH]c(=O)c(CN(Cc3nnnn3Cc3ccccc3)CC3CCCO3)cc2c1` (centres undefined), the B-score result is “inactive”.
Regarding `O=C(NCC(=O)N1CCCCCCC1)c1ccccc1Cl`, the B-score entry is “inactive”.
In the case of `Cc1csc2nc(O)c(C(=O)NCCN3CCOCC3)c(=O)n12`, the B-score entry is “inactive”.
The same measure for `O=C(CC1NCCNC1=O)Nc1ccc(Oc2ccccc2)cc1` (centres undefined): “inactive”.
In the case of `CCC(=O)c1ccc(OC(=O)/C=C/c2cc(OC)c(OC)c(OC)c2)cc1`, the B-score entry was “inactive”.
Regarding `C/C(=N\Nc1ccc([N+](=O)[O-])cc1)c1ccc(-n2nncc2C(C)(C)C)cc1`, the B-score entry is “inactive”.
The same measure for `O=C(COC(=O)Cc1ccccc1F)NCCc1ccccc1`: “inactive”; for `CC(C)(C)C(=O)Nc1c(Br)c(C2CC2)nn1-c1ccccc1`: “inactive”.
For `CCCCCC(O)c1cccc(OCc2ccc3ccccc3n2)c1` (centres undefined), the B-score is -9.81 (active).
As for `CC(C)N1CCC(NC(=O)Nc2ccccc2)CC1`, the B-score result is “inactive”.
Consider `O=S(=O)(Cc1noc(-c2ccc(OC(F)(F)F)cc2)n1)c1ccc(F)cc1`, for which the B-score entry was “inactive”.
For the compound `COCCCNCCOCCOc1ccc(Cl)cc1Br`, the B-score entry was “inactive”.
